Measurements from article PMC7862700, “An all-to-all approach to the identification of sequence-specific readers for epigenetic DNA modifications on cytosine”.

Experiments:
Experiment in all cases: DAPPL (digital affinity profiling via proximity ligation, sequencing); 10 mM Tris-HCl pH 7.5, 50 mM NaCl, 1 mM DTT, 4% glycerol, room temperature, 30 min; GST-TFs on glutathione beads, 16-mer random dsDNA library, 0.1% formaldehyde crosslink after washing; high values mean tight binding
Settings in all cases: protein: recombinant; tags: N-terminal GST; dsDNA, one strand shown
FLI1 = target: T1, FLI1 (Homo sapiens, UniProt Q01543 1-452)
T1 sequence: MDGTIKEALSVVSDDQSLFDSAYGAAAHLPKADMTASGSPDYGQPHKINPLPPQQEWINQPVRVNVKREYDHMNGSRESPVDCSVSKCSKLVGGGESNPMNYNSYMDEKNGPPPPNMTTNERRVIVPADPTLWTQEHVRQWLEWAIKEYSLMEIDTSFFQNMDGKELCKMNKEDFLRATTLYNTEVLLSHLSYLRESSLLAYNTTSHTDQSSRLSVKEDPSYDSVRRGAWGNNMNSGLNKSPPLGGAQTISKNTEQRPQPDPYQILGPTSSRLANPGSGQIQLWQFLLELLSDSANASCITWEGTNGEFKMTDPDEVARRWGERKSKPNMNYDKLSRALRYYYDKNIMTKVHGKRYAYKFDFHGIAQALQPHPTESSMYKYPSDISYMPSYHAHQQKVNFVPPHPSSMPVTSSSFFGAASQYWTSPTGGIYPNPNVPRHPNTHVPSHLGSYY
In short: (§1)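 Binding signal is given per hexamer as its read frequency for a factor divided by its frequency in the tag-only sample. GST-fused human transcription factors were expressed in yeast, captured on glutathione beads, barcoded with DNA and pooled with that sample, then incubated with 200 nmole of a 16-mer random double-stranded DNA library in Tris/NaCl/DTT/glycerol buffer for 30 min at room temperature. The pools were then washed, crosslinked, proximity-ligated, amplified by PCR and sequenced on an Illumina NextSeq500.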

ELK1 = target: T2, ELK1 (Homo sapiens, UniProt P19419 1-428)
T2 sequence: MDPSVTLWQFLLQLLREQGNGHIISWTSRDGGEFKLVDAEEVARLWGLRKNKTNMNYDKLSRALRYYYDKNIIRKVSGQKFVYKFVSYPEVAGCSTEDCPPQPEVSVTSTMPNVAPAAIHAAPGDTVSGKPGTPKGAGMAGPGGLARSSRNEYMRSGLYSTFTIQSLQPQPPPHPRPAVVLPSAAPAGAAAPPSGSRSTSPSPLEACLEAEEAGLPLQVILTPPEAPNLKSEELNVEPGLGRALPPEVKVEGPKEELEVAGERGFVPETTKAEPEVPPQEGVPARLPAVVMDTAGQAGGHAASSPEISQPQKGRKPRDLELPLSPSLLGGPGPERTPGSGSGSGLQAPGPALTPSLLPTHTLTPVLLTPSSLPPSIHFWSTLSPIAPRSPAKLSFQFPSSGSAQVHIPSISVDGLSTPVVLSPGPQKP
In short: as §1

GABPA = target: T3, GABPA (Homo sapiens, UniProt Q06546 1-454)
T3 sequence: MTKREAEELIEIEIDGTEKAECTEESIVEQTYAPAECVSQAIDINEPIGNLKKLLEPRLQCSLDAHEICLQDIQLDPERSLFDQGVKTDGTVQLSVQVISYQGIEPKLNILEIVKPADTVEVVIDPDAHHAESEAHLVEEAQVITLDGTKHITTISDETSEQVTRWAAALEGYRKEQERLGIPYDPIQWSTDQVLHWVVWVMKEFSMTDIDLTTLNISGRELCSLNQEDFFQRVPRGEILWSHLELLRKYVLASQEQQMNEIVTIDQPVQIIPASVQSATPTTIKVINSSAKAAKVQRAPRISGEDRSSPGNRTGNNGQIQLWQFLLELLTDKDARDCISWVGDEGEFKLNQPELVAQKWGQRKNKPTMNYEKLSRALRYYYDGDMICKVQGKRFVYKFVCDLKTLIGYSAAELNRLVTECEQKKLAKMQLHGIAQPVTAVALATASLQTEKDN
In short: as §1

ERG = target: T4, ERG (Homo sapiens, UniProt P11308 1-479)
T4 sequence: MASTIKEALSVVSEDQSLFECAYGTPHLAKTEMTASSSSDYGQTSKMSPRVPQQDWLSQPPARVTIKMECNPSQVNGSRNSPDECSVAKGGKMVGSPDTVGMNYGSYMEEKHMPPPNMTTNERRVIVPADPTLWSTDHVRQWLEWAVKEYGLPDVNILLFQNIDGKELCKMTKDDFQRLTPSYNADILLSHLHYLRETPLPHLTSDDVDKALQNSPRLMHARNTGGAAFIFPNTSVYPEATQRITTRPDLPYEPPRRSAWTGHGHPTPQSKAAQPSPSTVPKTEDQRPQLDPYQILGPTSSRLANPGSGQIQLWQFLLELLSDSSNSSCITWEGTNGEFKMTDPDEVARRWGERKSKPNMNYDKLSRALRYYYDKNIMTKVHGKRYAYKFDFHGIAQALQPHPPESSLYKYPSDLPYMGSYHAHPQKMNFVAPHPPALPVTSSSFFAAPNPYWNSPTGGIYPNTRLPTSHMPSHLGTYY
In short: as §1

ELF1 = ELF1 (Homo sapiens, UniProt P32519 1-619)
Chain of ELF1 (P32519 whole entry): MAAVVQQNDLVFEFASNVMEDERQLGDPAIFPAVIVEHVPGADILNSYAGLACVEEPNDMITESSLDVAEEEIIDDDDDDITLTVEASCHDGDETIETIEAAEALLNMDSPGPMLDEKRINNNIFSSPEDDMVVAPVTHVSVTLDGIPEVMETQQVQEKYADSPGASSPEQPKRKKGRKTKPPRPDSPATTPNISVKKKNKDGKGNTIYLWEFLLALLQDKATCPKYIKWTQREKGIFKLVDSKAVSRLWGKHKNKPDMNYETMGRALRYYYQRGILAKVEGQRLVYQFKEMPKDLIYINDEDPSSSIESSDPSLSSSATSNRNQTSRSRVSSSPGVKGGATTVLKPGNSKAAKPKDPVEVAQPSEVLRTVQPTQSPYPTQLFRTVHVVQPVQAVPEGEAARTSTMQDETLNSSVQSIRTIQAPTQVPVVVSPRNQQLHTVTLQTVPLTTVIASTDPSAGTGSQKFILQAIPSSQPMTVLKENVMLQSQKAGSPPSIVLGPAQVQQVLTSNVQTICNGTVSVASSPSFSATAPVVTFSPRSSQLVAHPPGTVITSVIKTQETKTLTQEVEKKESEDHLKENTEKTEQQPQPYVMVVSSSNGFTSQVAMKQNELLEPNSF
In short: as §1

EHF = target: T5, EHF (Homo sapiens, UniProt Q9NZC4 1-300)
T5 sequence: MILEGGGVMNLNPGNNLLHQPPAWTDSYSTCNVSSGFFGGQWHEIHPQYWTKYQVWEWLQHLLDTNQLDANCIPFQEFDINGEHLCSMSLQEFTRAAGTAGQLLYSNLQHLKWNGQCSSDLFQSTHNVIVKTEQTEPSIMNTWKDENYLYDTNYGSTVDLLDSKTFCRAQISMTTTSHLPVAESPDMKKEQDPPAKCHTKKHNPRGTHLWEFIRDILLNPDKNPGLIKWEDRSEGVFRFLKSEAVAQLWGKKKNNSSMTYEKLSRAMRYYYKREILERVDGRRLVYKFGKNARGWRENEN
In short: as §1

SPI1 = SPI1 (Homo sapiens, UniProt P17947 1-270)
In short: as §1

SPIB = SPIB (Homo sapiens, UniProt Q01892 1-262)
Chain of SPIB (Q01892 whole entry): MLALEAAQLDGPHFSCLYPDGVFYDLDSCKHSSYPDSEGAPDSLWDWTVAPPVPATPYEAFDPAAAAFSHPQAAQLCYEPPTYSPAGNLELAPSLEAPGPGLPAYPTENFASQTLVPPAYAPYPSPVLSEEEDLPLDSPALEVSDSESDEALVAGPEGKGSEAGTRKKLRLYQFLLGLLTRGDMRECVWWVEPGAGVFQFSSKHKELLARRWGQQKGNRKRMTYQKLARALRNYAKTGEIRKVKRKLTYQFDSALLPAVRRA
In short: as §1

ELK3 = target: T6, ELK3 (Homo sapiens, UniProt P41970 1-407)
T6 sequence: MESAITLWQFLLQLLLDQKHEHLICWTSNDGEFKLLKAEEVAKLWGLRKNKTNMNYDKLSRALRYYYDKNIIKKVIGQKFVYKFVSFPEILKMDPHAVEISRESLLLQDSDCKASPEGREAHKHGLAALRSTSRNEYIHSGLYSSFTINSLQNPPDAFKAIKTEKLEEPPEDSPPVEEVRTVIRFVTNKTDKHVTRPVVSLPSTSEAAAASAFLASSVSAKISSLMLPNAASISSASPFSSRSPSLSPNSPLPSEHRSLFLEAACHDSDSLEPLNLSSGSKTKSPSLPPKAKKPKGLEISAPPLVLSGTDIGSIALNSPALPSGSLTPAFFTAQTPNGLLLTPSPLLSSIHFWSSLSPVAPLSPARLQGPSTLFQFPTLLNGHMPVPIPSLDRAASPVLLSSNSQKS
In short: as §1

Row | Sequence | binding signal (FLI1) | binding signal (ELK1) | binding signal (GABPA) | binding signal (ERG) | binding signal (ELF1) | binding signal (EHF) | binding signal (SPI1) | binding signal (SPIB) | binding signal (ELK3)
1 | CGAGCT | 1.02 fold enrichment (6-mer frequency, TF over GST control) | 1.02 fold enrichment (6-mer frequency, TF over GST control) | 1.09 fold enrichment (6-mer frequency, TF over GST control) | 1.04 fold enrichment (6-mer frequency, TF over GST control) | 1.06 fold enrichment (6-mer frequency, TF over GST control) | 1.13 fold enrichment (6-mer frequency, TF over GST control) | 1.03 fold enrichment (6-mer frequency, TF over GST control) | 1.04 fold enrichment (6-mer frequency, TF over GST control) | 1.06 fold enrichment (6-mer frequency, TF over GST control)
2 | CGACCG | 1.2 fold enrichment (6-mer frequency, TF over GST control) | 1.19 fold enrichment (6-mer frequency, TF over GST control) | 1.21 fold enrichment (6-mer frequency, TF over GST control) | 1.36 fold enrichment (6-mer frequency, TF over GST control) | 1.17 fold enrichment (6-mer frequency, TF over GST control) | 1.11 fold enrichment (6-mer frequency, TF over GST control) | 1.06 fold enrichment (6-mer frequency, TF over GST control) | 1.07 fold enrichment (6-mer frequency, TF over GST control) | 1.21 fold enrichment (6-mer frequency, TF over GST control)
3 | CTCTCC | 1.35 fold enrichment (6-mer frequency, TF over GST control) | 1.33 fold enrichment (6-mer frequency, TF over GST control) | 1.37 fold enrichment (6-mer frequency, TF over GST control) | 1.22 fold enrichment (6-mer frequency, TF over GST control) | 1.4 fold enrichment (6-mer frequency, TF over GST control) | 1.34 fold enrichment (6-mer frequency, TF over GST control) | 1.41 fold enrichment (6-mer frequency, TF over GST control) | 1.35 fold enrichment (6-mer frequency, TF over GST control) | 1.37 fold enrichment (6-mer frequency, TF over GST control)
4 | AAGATA | 1.07 fold enrichment (6-mer frequency, TF over GST control) | 1.15 fold enrichment (6-mer frequency, TF over GST control) | 1.14 fold enrichment (6-mer frequency, TF over GST control) | 1.17 fold enrichment (6-mer frequency, TF over GST control) | 1.14 fold enrichment (6-mer frequency, TF over GST control) | 1.18 fold enrichment (6-mer frequency, TF over GST control) | 1.08 fold enrichment (6-mer frequency, TF over GST control) | 1.12 fold enrichment (6-mer frequency, TF over GST control) | 1.23 fold enrichment (6-mer frequency, TF over GST control)
5 | ATCATA | 1.07 fold enrichment (6-mer frequency, TF over GST control) | 1.06 fold enrichment (6-mer frequency, TF over GST control) | 1.16 fold enrichment (6-mer frequency, TF over GST control) | 1.05 fold enrichment (6-mer frequency, TF over GST control) | 1.12 fold enrichment (6-mer frequency, TF over GST control) | 1.03 fold enrichment (6-mer frequency, TF over GST control) | 1.05 fold enrichment (6-mer frequency, TF over GST control) | 1.18 fold enrichment (6-mer frequency, TF over GST control) | 1.09 fold enrichment (6-mer frequency, TF over GST control)
6 | AATTTG | 1.35 fold enrichment (6-mer frequency, TF over GST control) | 1.22 fold enrichment (6-mer frequency, TF over GST control) | 1.33 fold enrichment (6-mer frequency, TF over GST control) | 1.26 fold enrichment (6-mer frequency, TF over GST control) | 1.26 fold enrichment (6-mer frequency, TF over GST control) | 1.23 fold enrichment (6-mer frequency, TF over GST control) | 1.33 fold enrichment (6-mer frequency, TF over GST control) | 1.34 fold enrichment (6-mer frequency, TF over GST control) | 1.12 fold enrichment (6-mer frequency, TF over GST control)
7 | CTCGGC | 1.47 fold enrichment (6-mer frequency, TF over GST control) | 1.33 fold enrichment (6-mer frequency, TF over GST control) | 1.39 fold enrichment (6-mer frequency, TF over GST control) | 1.26 fold enrichment (6-mer frequency, TF over GST control) | 1.38 fold enrichment (6-mer frequency, TF over GST control) | 1.52 fold enrichment (6-mer frequency, TF over GST control) | 1.45 fold enrichment (6-mer frequency, TF over GST control) | 1.27 fold enrichment (6-mer frequency, TF over GST control) | 1.39 fold enrichment (6-mer frequency, TF over GST control)
8 | CGGCTA | 1.16 fold enrichment (6-mer frequency, TF over GST control) | 1.14 fold enrichment (6-mer frequency, TF over GST control) | 1.1 fold enrichment (6-mer frequency, TF over GST control) | 1.1 fold enrichment (6-mer frequency, TF over GST control) | 1.15 fold enrichment (6-mer frequency, TF over GST control) | 1.13 fold enrichment (6-mer frequency, TF over GST control) | 1.16 fold enrichment (6-mer frequency, TF over GST control) | 1.21 fold enrichment (6-mer frequency, TF over GST control) | 1.02 fold enrichment (6-mer frequency, TF over GST control)
9 | AATAAC | 1.31 fold enrichment (6-mer frequency, TF over GST control) | 1.33 fold enrichment (6-mer frequency, TF over GST control) | 1.3 fold enrichment (6-mer frequency, TF over GST control) | 1.27 fold enrichment (6-mer frequency, TF over GST control) | 1.23 fold enrichment (6-mer frequency, TF over GST control) | 1.26 fold enrichment (6-mer frequency, TF over GST control) | 1.18 fold enrichment (6-mer frequency, TF over GST control) | 1.37 fold enrichment (6-mer frequency, TF over GST control) | 1.33 fold enrichment (6-mer frequency, TF over GST control)
